An excerpt weighted towards active compounds, which were near 3.2% of everything screened.
Marburg entry inh = qHTS for inhibitors of binding or entry into cells for Marburg Virus; Marburg virus pseudotyped entry inhibition, cell reporter; Potency, µM (titrated, usually from 37.8 µM), most hits filed as inhibitors; 300,000 tested, 1.8% active; calls by dose curve; tested in HEK293 cells
FMDV antiviral = High Throughput Screening for Foot and Mouth Disease Virus Antivirals; Potency, µM (doses to about 57.9 µM), hits mostly inhibitors; AID 1159524, 2015; 410,000 tested, 1.2% active; FMDV antiviral cell-based qHTS; calls by dose curve; tested in HEK293T cells; also: read-out not given here; nearly all actives have a fitted effect of over 45% in size
VACV Venus inh = qHTS for Stage-Specific Inhibitors of Vaccinia Orthopoxvirus: Venus Reporter Primary qHTS; Vaccinia virus Venus reporter expression, fluorescence; Potency, µM (doses to about 36.5 µM), hits mostly inhibitors; 330,000 tested, 0.46% active; AID 720580, 2013; calls by dose curve; tested in A549 cells; also: nearly all actives have a fitted effect of over 30% in size
LASV entry inh = qHTS for Inhibitors of binding or entry into cells for Lassa Virus | Lassa virus pseudotype entry inhibition, cell reporter | Potency, µM (series often up to 37.9 µM), most hits filed as inhibitors | 300,000 tested, 1.2% active; calls by dose curve; tested in HEK293 cells; also: nearly all actives have a fitted effect of over 50% in size
Vaccinia mCherry = qHTS for Stage-Specific Inhibitors of Vaccinia Orthopoxvirus: mCherry Reporter Primary qHTS; Vaccinia virus mCherry reporter infection, fluorescence; Potency, µM (top dose mostly 36.5 µM), usual class: inhibitors; 310,000 tested, 0.63% active; AID 720579, 2013; calls by dose curve; tested in A549 cells; also: nearly all actives have a fitted effect of over 35% in size
Numbers stand for hits; – = inactive; ? = inconclusive; · = not tested or not shown; + = active, no number; [ ] = dose if it differs, or a comment.

SMILES	Marburg entry inh	FMDV antiviral	VACV Venus inh	LASV entry inh	Vaccinia mCherry
Cc1cc(C(=O)N/N=C/c2cc(N=Nc3ccccc3)ccc2O)n[nH]1	0.5µM	–	?	11µM	?
COc1cc(C2C(C#N)=C(N)Oc3c2ccc2ccccc32)ccc1OCC(=O)Nc1ccc(C)cc1 (stereo not given)	?	?	–	?	?
CN(C)CCC=C1c2ccccc2C=Cc2ccccc21	6.51µM	–	–	8.2µM	–
CCOC(=O)c1c(S(=O)(=O)N(C)C2CCCCC2)c(C)n(C)c1C	·	–	·	·	·
CN(C)CCCN1c2ccccc2Sc2ccc3ccccc3c21	?	?	?	?	10µM
COc1cccc2sc(Nc3nc4ccc(NC(C)=O)cc4s3)nc12	7.31µM	–	–	?	–
O=C(CSc1ccccc1)Nc1ccccc1C(=O)O	18µM	–	·	?	·
O=C1[C@H](Cc2ccccc2)NC/C=C\C[C@H](c2ccc(Cl)cc2)N1Cc1ccc(Cl)cc1	·	·	–	·	–
CC(=O)OC1(C(C)=O)CCC2C3CC(Cl)C4=CC(=O)CCC4(C)C3CCC21C (stereo not given)	?	–	–	?	–
Cc1ccc(S(=O)(=O)N2CCN(c3nc(-n4c(=O)[nH]c5ccccc54)nc4ccccc34)CC2)cc1	·	·	–	·	–
CC(C)(C)NC(=O)Cn1cc(S(=O)(=O)Cc2ccccc2Cl)c2ccccc21	·	–	–	–	–
Cc1cc(/C=c2\sc3nc4ccccc4n3c2=O)c(C)n1-c1ccc(C(=O)O)cc1	–	–	–	–	–
Cc1ccc2nc(NC(=O)C3CCN(S(=O)(=O)c4cc([N+](=O)[O-])ccc4Cl)CC3)sc2c1	8.2µM	?	?	?	?
COc1cccc(CN(C)C(=O)c2cnn(-c3nccc(-c4ccc5c(c4)OCO5)n3)c2C)c1	·	–	–	·	–
COC(=O)c1cc(=O)n(CCc2ccccc2)c(=Nc2ccc(F)cc2)s1	·	?	–	·	–
Brc1ccc(C2C=Cc3ccccc32)cc1 (stereo not given)	·	·	–	·	–
O=C1COc2ccc(-c3csc(NCCc4ccccc4)n3)cc2N1	?	40µM	–	?	–
COC(=O)N/N=C/c1cc(N=Nc2ccccc2Cl)ccc1O	·	–	–[7.34 µM]	·	–[7.34 µM]
CC1CCC(C(C)C)C(OC(=O)CSc2nc(N)cc(=O)[nH]2)C1 (stereo not given)	–	?	·	–	·
Cn1nnnc1Sc1ccc([N+](=O)[O-])cc1Cl	?	–	?	–	10µM
CN1C(=O)C(=Cc2sc(=O)n(-c3ccccc3)c2N(C)C)C(=O)N(C)C1=O	?	15.8µM	–	–	–
CN(C)CCCN(C(=O)c1ccc(S(=O)(=O)N(C)C)cc1)c1nc2cc3c(cc2s1)OCO3	?	–	–	–	–
S=C1Cc2ccccc2N1	·	31.6µM	·	·	·
Cc1nn(C(C)(C)C)c(OC(=O)c2cccs2)c1S(=O)(=O)c1ccccc1	?	?	?	11.2µM	?
CC(C)CC(N)c1csc(Nc2cnccn2)n1 (stereo not given)	·	–	10µM	·	11.2µM
SMILES	Marburg entry inh	FMDV antiviral	VACV Venus inh	LASV entry inh	Vaccinia mCherry
CC(C)CN=c1cc(-c2ccccc2)oc2ccc(Cl)cc12	18µM	–	–	?	·
Cc1oc2c(c(=O)c1C)C(=O)CC(c1ccccc1)C2 (stereo not given)	–	–	–	?	·
Cc1ccc(-c2nc3ccccc3[nH]2)s1	13µM	–	–	?	–
COc1ccc(NC(=O)c2c(NC(=O)CCC(=O)O)sc3c2CCCCC3)cc1	·	–	·	·	·
COc1ccc(CCN(C)c2ncnc3sccc23)cc1OC	·	28µM	·	·	·
CCN(CC(=O)Nc1ccc(NC(C)=O)cc1)C(=O)C1(c2ccc(Cl)cc2)CCC1	·	?	–	·	–
O=C(Nc1cccc(C(F)(F)F)c1)C1CCN(S(=O)(=O)c2cccs2)CC1	?	–	–	–	–
COc1ccc(-c2nc3n(c(=O)c2C#N)CCCS3)cc1	–	–	–	–	·
COC(=O)NCC(c1cccnc1)N1CCN(c2ccccc2F)CC1 (stereo not given)	·	–	–	·	–
CCOC(=O)N1CCN(C(=O)c2ccc(CSc3ccc(Cl)cc3)cc2)CC1	?	25.1µM	–	?	–
O=C1NC(=O)C(=Cc2ccc(-c3ccc(Cl)cc3)o2)C(=O)N1	·	32µM	?	·	–
CC(=O)Oc1c(S(=O)(=O)c2ccccc2)c(C)nn1C(C)(C)C	–	–	·	?	·
O=C(Nc1ccc(-c2nc3cccnc3s2)cc1)C1CCCO1 (stereo not given)	2.6µM	–	–	?	–
Cc1ccc(NS(=O)(=O)c2ccc(OCC(=O)NCc3cccnc3)cc2)cc1	–	–	–	?	–
CCn1c(=O)cc(C(=O)OC)sc1=Nc1ccc(F)c(F)c1	·	32µM	–	·	?
CC(C)OC(=O)c1ccc(NCc2cc(O)ccc2O)cc1	2µM	6.31µM	–	12.6µM	?
Cn1c(SCC2CCCO2)nnc1C1CCN(Cc2ccccc2O)CC1 (stereo not given)	·	–	–	·	–
Cc1ccc([N+](=O)[O-])cc1N=Nc1c(-c2ccc([N+](=O)[O-])cc2)[nH]n(C(N)=S)c1=O	·	2.5µM	·	·	·
CC1CCCN(CCCCOc2cccc(Br)c2)C1 (stereo not given)	2.91µM	–	–	3.26µM	–
COc1ccc2c(c1)c(CCN1CCOCC1)c(C)n2C(=O)c1cccc(Cl)c1Cl	?	·	·	23µM	·
N/C(=N\OC(=O)COc1ccc(Cl)cc1Cl)c1ccccn1	·	–	–	·	–
CCNC(=S)NC1CC2CCC(C1)N2Cc1ccccc1 (stereo not given)	0.92µM	·	–	–	–
CCc1ccc(Nc2n[n+](-c3ccccc3)c(-c3c(Cl)cccc3Cl)s2)cc1	·	28µM	8.9µM	·	?
CCCC1=Nc2cc(C(=O)NCCCOCC)ccc2Sc2ccccc21	1.6µM	–	?	–	–
COc1ccc(C(c2nnnn2C2CCCCC2)N2CCN(c3ccc(OC)cc3)CC2)cc1 (stereo not given)	?	–	–	?	·
SMILES	Marburg entry inh	FMDV antiviral	VACV Venus inh	LASV entry inh	Vaccinia mCherry
CCCn1c(CC)nc([N+](=O)[O-])c1S(=O)(=O)c1ccccc1	?	12.6µM	·	?	·
Cc1ccc(C(C#N)c2ccc(C(=O)c3ccc(F)cc3)cc2)cc1 (stereo not given)	?	–	?	10µM	–[1.46 µM]
Cc1ccc2c(c1)CN(CCNC(=O)c1n[nH]c3c1CCCC3)CC(C)O2 (stereo not given)	·	–	–	·	–
Cc1cn([C@H]2C[C@H](O)[C@@H](CCC(=O)NCc3ccccc3)O2)c(=O)[nH]c1=O	·	–	?	·	+
CC(C)CNC(=O)C(=O)Nc1ccc2c(c1)N(S(=O)(=O)c1cccs1)CCC2	3.2µM	–	–	?	–
O=C(N/N=C/c1cn(Cc2ccccc2)c2ccccc12)c1ccncc1	?	?	–	?	–
